Rows were chosen to be rich in hits. Some 10% of all compounds tested hit in one or more screens of this group.
GPT2 inhibitor: Primary qHTS assay for inhibitors of Glutamate pyruvate transaminase 2 (GPT2); Alanine aminotransferase 2 (Homo sapiens), Q8TD30; Recombinant GPT2, coupled pyruvate oxidase/HRP Amplex Red fluorescence; Potency, µM (top dose mostly 57.7 µM), actives largely listed as inhibitors; 100,000 compounds, 0.25% hits; AID 1671188, 2021; further: nearly all actives have a fitted effect of over 60% in size
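Fluorescence read-out: pyruvate from GPT2 turnover coupled to pyruvate oxidase, HRP and Amplex Red (0.2mM ThPP, 0.2U/mL PO and HRP, 50uM Amplex final). Substrates 250uM a-KG, 2mM L-alanine; enzyme 10ng/uL; 30 min RT.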
FLuc inh-1: Firefly luciferase inhibition profiling of diverse chemical library using quantitative high-throughput screening; purified P. pyralis luciferase, luminescence, biochemical; Potency, µM (series often up to 115 µM), most hits filed as inhibitors; 76,000 compounds, 2.5% hits; AID 1347043, 2019; further: nearly all actives have a fitted effect of over 65% in size
Target sequence (P08659 whole entry, looked up): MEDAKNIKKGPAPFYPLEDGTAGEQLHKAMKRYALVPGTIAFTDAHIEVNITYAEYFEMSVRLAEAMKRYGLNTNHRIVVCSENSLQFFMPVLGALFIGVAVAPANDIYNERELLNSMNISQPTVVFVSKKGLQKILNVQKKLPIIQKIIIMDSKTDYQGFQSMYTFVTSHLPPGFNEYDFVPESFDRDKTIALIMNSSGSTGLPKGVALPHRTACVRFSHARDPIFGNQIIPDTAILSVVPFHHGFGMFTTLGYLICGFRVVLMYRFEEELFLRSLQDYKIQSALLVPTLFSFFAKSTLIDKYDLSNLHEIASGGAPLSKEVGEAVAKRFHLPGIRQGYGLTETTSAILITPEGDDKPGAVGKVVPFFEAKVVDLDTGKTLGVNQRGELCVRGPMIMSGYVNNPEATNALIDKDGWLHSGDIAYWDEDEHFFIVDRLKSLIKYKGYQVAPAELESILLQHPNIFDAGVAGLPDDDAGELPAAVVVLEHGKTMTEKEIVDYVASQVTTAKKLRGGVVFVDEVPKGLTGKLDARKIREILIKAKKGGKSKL
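Cell-free enzyme assay, 10nM P. pyralis luciferase, luciferin and ATP each at 10uM. Inhibition profiled over a 6-point titration, read as luminescence.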
hNpr1 antagonist: Natriuretic polypeptide receptor (hNpr1) antagonism - Primary qHTS; Atrial natriuretic peptide receptor 1 (Homo sapiens), P16066; HEK293 hNpr1 GloSensor cGMP, ANP-stimulated luminescence; Potency, µM (top dose mostly 46.3 µM), hits mostly inhibitors; 76,000 compounds, 1.6% hits; AID 1347048, 2019; calls by dose curve; further: nearly all actives have a fitted effect of over 60% in size
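HEK293 cells stably expressing human Npr1 and cGMP GloSensor pGS-40F, loaded 2 h with 2% GloSensor reagent, given compound 30 min at room temperature. Luminescence read before and 20 min after 0.1 nM hNppA.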
HEK cytotox: Cytotoxic Profiling in HEK 293 Cell Line of Diverse Libraries Using Quantitative High-Throughput Screening; HEK 293 viability, ATP luminescence (CellTiter-Glo), 48-72 h; Potency, µM (top dose mostly 115 µM), actives largely listed as inhibitors; 94,000 compounds, 6.6% hits; AID 1345083, 2018; further: nearly all actives have a fitted effect of over 60% in size
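Pintool-delivered compounds were incubated with HEK 293 cells (250 cells/well) at 37 degree Celsius for 48 or 72 hr. ATP-dependent luminescence (CellTiter-Glo) then reported remaining viable cells.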
NIH3T3 tox: Cytotoxic Profiling in NIH 3T3 Cell Line of Diverse Libraries Using Quantitative High-Throughput Screening. NIH 3T3 viability, CellTiter-Glo ATP luminescence, 48-72 h. Potency, µM (titrated, usually from 96.7 µM), usual class: inhibitors. 94,000 compounds, 4.3% hits. AID 1345082, 2018; further: nearly all actives have a fitted effect of over 55% in size
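Cytotoxicity is measured as loss of cellular ATP: NIH 3T3 cells (400/well) are exposed to compound for 48 or 72 hr at 37 °C, then CellTiter-Glo luminescence is imaged after 10 min at room temperature.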
FLuc SDR -ATP: Firefly luciferase (FLuc-C-HiBiT) SDR gain of signal screen - without ATP; Potency, µM (series often up to 32.7 µM), most hits filed as activators; Purified FLuc-C-HiBiT, Nano-Glo HiBiT luminescence, no ATP; 1,300 compounds, 7.8% hits; shares compounds with FLuc inh-1; further: nearly all actives have a fitted effect of over 55% in size
FLuc SDR ATP: Firefly luciferase (FLuc-C-HiBiT) SDR gain of signal screen - plus ATP; shares compounds with FLuc inh-1; purified FLuc-C-HiBiT + ATP, HiBiT complementation luminescence; Potency, µM (top dose mostly 32.7 µM), hits mostly activators; 1,300 compounds, 8.7% hits; AID 1963319, 2024;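 further: signal reports ligand binding via conformational change of the enzyme rather than luciferase catalysis; nearly all actives have a fitted effect of over 55% in size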
FLuc inh-2: Firefly luciferase (FLuc-C-HiBiT) enzymatic inhibition screen - Functional assay. shares compounds with FLuc inh-1. purified FLuc-C-HiBiT enzyme, luciferin luminescence. Potency, µM (series often up to 32.7 µM), hits mostly inhibitors. 1,300 compounds, 42% hits. AID 1963320, 2024; further: nearly all actives have a fitted effect of over 70% in size
Numbers stand for hits; 0 = inactive; ? = inconclusive; - = no result shown. Unless noted, the call rests on the fitted dose curve; in most records, active means well fitted curve in the direction sought with a large enough effect; inconclusive means small, poorly fitted or top-dose-only effect, or another doubt; inactive means no such curve, though single readings can be large; an effect the other way counts as inactive or inconclusive.

SMILES	GPT2 inhibitor	FLuc inh-1	hNpr1 antagonist	HEK cytotox	NIH3T3 tox	FLuc SDR -ATP	FLuc SDR ATP	FLuc inh-2
c1ccc(-c2cc3c(ccn3Cc3ccncc3)c(N3CCOCC3)n2)cc1	?	0	0	?	?	-	-	-
C[S+](=O)([O-])NCCNC(=O)c1cccc(-c2ccc(C(F)(F)F)cc2)c1	0	-	-	?	?	-	-	-
O=C(c1cccc(-c2ccccn2)c1)N1CCN(C(=O)c2ccccc2F)CC1	0	-	-	?	0	-	-	-
O=C(NC(c1ccccc1)c1ccccc1)c1cnc2c(c1)N(C(=O)Cc1ccc(O)cc1)CCC2	?	0	0	0	?	-	-	-
Cc1ccc(-c2nc3ccccc3s2)cc1NC(=O)c1ccc(-c2cccc(Cl)c2)o1	-	-	-	-	-	0	0	0
CC(C)CNc1ccc2c(n1)C(C)(C(=O)Nc1ccn(C)n1)CN(Cc1ccccc1)C2 (centres undefined)	0	0	0	?	?	-	-	-
Cc1ccc(NC(=O)N2CCC(CCNC(=O)C3CC3)CC2)cc1	0	10µM	0	?	0	?	?	?
CC(=O)Oc1c(-c2ccc(NC(=O)c3ccccc3)cc2)c(-c2cccc(F)c2)nn1-c1ccccc1	?	0	0	0	0	-	-	-
Cc1ccccc1C(=O)N1CCCN(c2cc(-c3ccccc3)[nH]n2)CC1	?	0	0	?	0	-	-	-
Cc1ccc(CN2CCc3nc(C(=O)Nc4ccccc4)oc3CC2)cc1	0	5.01µM	22.4µM	?	?	0	0	?
CCCCC(=O)Nc1cccc(-c2nc3ccccc3s2)c1	-	-	-	-	-	0	0	?
Cc1ccc(C(=O)N(CC2CCN(Cc3ccccc3F)CC2)CC2CCCO2)s1 (centres undefined)	0	0	0	?	0	-	-	-
CC(Oc1ccccc1F)C(=O)Nc1ccc(-c2nc3ccccc3s2)cc1 (centres undefined)	-	-	-	-	-	0	0	?
O=C(O)c1ccccc1-c1nc2ccccc2s1	-	-	-	-	-	0	0	0
Cc1cc(CNC(=O)C2CCCCn3nnnc32)c2[nH]c(-c3ccccc3)c(C)c2c1 (centres undefined)	0	8.9µM	0	25µM	35µM	0	0	?
COc1ccc(CC(=O)N2Cc3ccccc3CC3(CCCN(C)C3)C2)cc1 (centres undefined)	0	-	-	?	?	-	-	-
CCC(=O)Nc1cc(-c2nc3ccccc3s2)c(Cl)cc1Cl	-	-	-	-	-	0	0	0
CNC(=O)c1cc(C)nc2onc(C3CCCN(C(=O)c4ccc(Cl)nc4)C3)c12 (centres undefined)	-	-	-	0	0	-	-	-
C[C@@H]1O[C@@H](O[C@H]2[C@H](O[C@H]3CO[C@@H](O[C@H]4CC[C@@]5(C)C(CC[C@]6(C)C5CC[C@]57OC[C@@]8(CC[C@](C)(CO)CC85)[C@H](O)C[C@]76C)C4(C)C)[C@H](O[C@@H]4O[C@H](CO)[C@@H](O)[C@H](O)[C@H]4O)[C@H]3O)O[C@H](CO)[C@@H](O)[C@@H]2O)[C@H](O)[C@H](O)[C@H]1O (some centres undefined)	0	-	-	-	-	-	-	-
CCCCCC(=O)N1C[C@@H](C(=O)OCC)[C@@H]2Oc3ccccc3[C@@H]21	-	-	-	0	?	-	-	-
CC(C)CNC(=O)c1cn2cc(-c3cccnc3)sc2n1	0	-	-	?	?	-	-	-
COc1ccc(Nc2ccnc(N3CCC(NC(=O)c4ccc(OC)cc4)CC3)n2)cc1	0	-	-	?	?	-	-	-
CCOC(=O)c1cc(-c2ccccc2)nn1Cc1ccccc1	-	-	-	-	-	0	0	0
Cc1nn2c(c1-c1ccccc1C(C)C)N(Cc1ccc(C(=O)O)s1)CCC2	0	0	0	?	?	-	-	-
CCN1CCN(c2csc3ccc(Cl)cc3c2=O)CC1	-	-	-	-	-	0	0	?
SMILES	GPT2 inhibitor	FLuc inh-1	hNpr1 antagonist	HEK cytotox	NIH3T3 tox	FLuc SDR -ATP	FLuc SDR ATP	FLuc inh-2
O=C(Nc1ccc(-c2nc3ccccc3s2)c(O)c1)c1ccc(Br)cc1	-	-	-	-	-	0	0	0
COc1cccc(Nc2nc(-c3ccccc3)no2)c1	0	0.794µM	8.91µM	?	44.7µM	?	?	6.24µM
c1ccc(CCN2CCNc3cc(NCCN4CCOCC4)ncc3C2)cc1	0	0	0	?	?	-	-	-
CN1CCC(NC(=O)C(C)(C)Oc2nn(Cc3ncccn3)c3ccccc23)CC1	-	-	-	-	-	0	0	0
Cc1nnc(-c2cc(-c3cccc(F)c3)ccn2)n1CCc1ccccc1	0	0	0	?	?	-	-	-
CS(=O)(=O)N1C[C@H]2CCN(C(=O)c3cc(F)ccc3F)C[C@H]21	0	0	0	0	0	-	-	-
Cc1c(NS(C)(=O)=O)cccc1-c1nc2ccccc2s1	-	-	-	-	-	0	0	?
COc1ccc2cc(C3CN(C(=O)c4cccc(CO)c4)CCO3)ccc2c1 (centres undefined)	0	0.56µM	10µM	28µM	?	?	?	2.5µM
COc1ccc(CC(=O)N2Cc3ccccc3CC3(CCN(C)C3)C2)cc1 (centres undefined)	0	-	-	0	0	-	-	-
CSc1cccc(NC(=O)Nc2cccc(-c3ccc(N4CCOCC4)nn3)c2)c1	0	0.79µM	?	28µM	35µM	?	?	1.6µM
CC(C)N[C@H]1CC(C)(C)[C@@H]2C[C@@](C)(O)CC[C@]12CCC(=O)NCCc1c[nH]c2ccccc12	0	0	0	?	?	-	-	-
COc1ccccc1CC(=O)N1CCCc2ncc(C(=O)Nc3ccccc3)cc21	0	?	?	?	0	-	-	-
O=C1NC2(CCN(C(=O)c3ccc4c(c3)OCO4)CC2)COc2ccccc21	?	0	0	0	0	-	-	-
Cc1cc(-c2nc3ccccc3s2)ccc1NC(=O)c1cc(Cl)ccc1Cl	-	-	-	-	-	0	0	0
O=C(Nc1cccc(-c2ccc(N3CCOCC3)nn2)c1)Nc1ccc2c(c1)CCC2	0	0.89µM	?	?	0	0	?	2.8µM
COc1ccc(CC(=O)Nc2ccc(-c3nc4ccccc4s3)c(C)c2)cc1OC	-	-	-	-	-	0	0	0
O=C(Nc1cc(-c2cccnc2)nn1-c1ccccc1)c1ccc(Cl)cc1	0	-	-	?	?	-	-	-
COc1ccc(C(=O)Oc2ccc(C(c3c(C)[nH][nH]c3=O)c3c(C)[nH][nH]c3=O)cc2)cc1	-	-	-	-	-	0	0	?
Cc1ccc(C)c(N2CCN(C(=O)c3ccc(NC(=O)c4nsc5ccccc45)cc3)CC2)c1	-	-	-	-	-	0	?	?
C[S+](=O)([O-])N1CCCC(C(=O)N2CCCC2c2nc3ccncc3[nH]2)C1 (centres undefined)	0	-	-	0	0	-	-	-
COc1cc(OC)cc(C(=O)Nc2cc(-c3nc4ccccc4s3)ccc2OC)c1	-	-	-	-	-	0	0	0
O=C(O)C1(CCc2ccccc2)CCCN(c2ncnc3nc[nH]c23)C1 (centres undefined)	0	0	0	0	0	0	0	0
